About 79,000 compounds went through this panel and 15% of them were active in at least one assay; those are over-represented in the sample as a whole. A number with no mark means an inactive call. Calls of active or inactive are those of the source. Cut-off read from the data, not from the text of the source: active = growth inhibition above about 70%; inactive = the rest.
Assay: NCI Yeast Anticancer Drug Screen. Data for the rad50 strain (AID 155);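 note: 0% = growth of vehicle-only cultures of the same strain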
Settings: S. cerevisiae rad50 strain growth inhibition; at 50.0 µM; stronger effect = higher value
Outline: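 Cells are treated with compound, grown, and their growth is then scored against vehicle-only cultures of the same repair-deficient yeast strain.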

| SMILES | growth inhibition |
| --- | --- |
| O=C(CCCc1ccccc1)OCC(=O)c1ccc(-c2ccccc2)cc1 | 19.4% |
| O=COC1CC2CC1c1ccccc12 (configuration not stated) | 4.8% |
| Cc1cccc(C(O)(c2cccc(C)c2)C2(O)CCCCC2)c1 | -9.45% |
| c1ccc2c(c1)NCCOCCNc1ccccc1OCCNCCO2 | -1.5% |
| CC(SSc1ccc(C(C)(C)C)cc1)c1ccccc1 (configuration not stated) | 9.25% |
| O=C1C(N=Nc2ccc(S(=O)(=O)Nc3ccccn3)cc2)C(=O)N(c2ccccc2)C(=S)N1c1ccccc1 | 8.8% |
| COc1ccc(NS(=O)(=O)c2ccc(N=Cc3c4ccccc4nc4ccccc34)cc2)nn1 | 96.8% (active) |
| CN(C)CCCN1c2ccccc2Sc2ccc3ccccc3c21 | -0.35% |
| COC(=O)C1(CC(=O)C2CC2)NC(=S)NC(=O)C1C#N (configuration not stated) | 13.2% |
| O=C1N=C(c2ccccc2)C(c2ccccc2)N1 (configuration not stated) | -9.3% |
| COc1ccc(C(=O)C[n+]2cc(Br)cc(Br)c2)cc1 | 7.9% |
| C=C1C(=O)OC2/C=C(\C)C(OC(C)=O)C3OC3C(C)(O)CC(OC(=O)/C(C)=C/C)C12 (configuration not stated) | 3.35% |
| CC(=O)N/C(=C\c1ccccc1)C(N)=O | 9.9% |
| CNC(=S)N(C)/N=C/c1ccccc1 | 10.3% |
| N#CC(c1ccccc1)N(CCCCCCN(C(=O)c1ccccc1)C(C#N)c1ccccc1)C(=O)c1ccccc1 (configuration not stated) | 17.1% |
| CCOC(=O)c1cccc(NC(=O)CCl)c1 | 43.2% |
| CC1(C)C(C#N)C1C1=C(N2CCOCC2)[C@]2(C)C(OC(=O)c3ccccc3)CC[C@@H]2C1 (some centres not stated) | -8.6% |
